Where “and” joins values, the source holds several entries; their conditions need not be identical. Identical values can stand only once. The source holds several records for some structures; these can differ, active in one and inactive in another. Calls of active or inactive are those of the source. The calls were made as follows: active = hit-call score of the fitted dose curve at least 0.9, where 1 is the maximum; inactive = score below 0.9.
What was measured:
[1] = APR_HepG2_CellLoss_72hr: Apredica 72-hour HepG2 Assay for Cell Loss (AID 2282915); conditions: high-content imaging
In short: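 Cell number comes from Hoechst 33342-labelled nuclei, imaged at 20x after 3.7% formaldehyde fixation. Dosing was 0.39–200 uM, ten concentrations in duplicate, 0.5% DMSO final, for 72 h. Bidirectional fit relative to DMSO baseline.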

[2] = APR_HepG2_P-H2AX_72hr: Apredica 72-hour HepG2 Assay for H2AX Phosphorylation (AID 2282916); conditions: imaging, actives raise or lower the signal;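 also: phospho-histone H2A.x immunostain intensity per cell marking DNA damage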
In short: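 Phospho-histone H2A.x immunofluorescence, multiplexed with Hoechst and c-Jun, quantified by high-content imaging. Compounds applied to HepG2 for 72 h across ten concentrations (0.39–200 uM, 0.5% DMSO), in duplicate; DMSO baseline.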

[3] = APR_HepG2_MitoMembPot_72hr: Apredica 72-hour HepG2 Assay for Mitochondrial Membrane Potential (AID 2282917); conditions: imaging, actives raise or lower the signal
In short: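 Membrane potential read by MitoTracker Red CMXRos (250 nM, 30 min, pre-fixation) fluorescence imaging of HepG2 after 72 hr exposure. Ten concentrations, 0.39–200 uM, duplicate wells, 0.5% DMSO; fitted in both directions against DMSO baseline.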

[4] = APR_HepG2_MitoticArrest_72hr: Apredica 72-hour HepG2 Assay for Mitotic Arrest (AID 2282918); conditions: high-content imaging, actives raise or lower the signal
In short: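 Read-out is phospho-histone H3 immunofluorescence with Hoechst nuclear segmentation, imaged at 20x. Human HepG2 liver cells received ten concentrations (0.39–200 uM, final DMSO 0.5% v/v) for 72 hr before fixation. Gain or loss of signal was fitted relative to DMSO.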

[5] = APR_HepG2_MicrotubuleCSK_72hr: Apredica 72-hour HepG2 Assay for Microtubule CSK Stabilty (AID 2282919); conditions: HepG2 microtubule cytoskeleton, high-content imaging, actives raise or lower the signal
In short: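 High-content imaging of alpha-tubulin staining in fixed HepG2 cells after 72 hr treatment with ten concentrations from 0.39 to 200 uM (0.5% DMSO). Fitting was bidirectional against DMSO; taxol served as positive control.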

[6] = APR_HepG2_P-H2AX_24hr: Apredica 24-hour HepG2 Assay for H2AX Phosphorylation (AID 2282920); conditions: high-content imaging, actives raise or lower the signal
In short: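 HepG2, 24 hr, cpd 0.39–200 uM (10 conc, duplicate), DMSO 0.5% v/v final. Fix 3.7% formaldehyde, Triton X-100 permeabilize, anti-phospho-H2A.x 1:200 + Hoechst 2 ug/mL. Imaged, bidirectional fit vs DMSO.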

[7] = APR_HepG2_StressKinase_72hr: Apredica 72-hour HepG2 Assay for Stress Kinase (AID 2282921); conditions: HepG2 stress kinase (phospho-c-Jun) imaging, actives raise or lower the signal
In short: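 Stress kinase signal is phospho-c-Jun immunofluorescence (1:500 primary, Cy3 secondary) in fixed, permeabilized human HepG2 cells imaged at 20x. Exposure lasted 72 hr over ten concentrations from 0.39 to 200 uM, 0.5% DMSO, in duplicate. Bidirectional fit versus DMSO.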

[8] = APR_HepG2_p53Act_72hr: Apredica 72-hour HepG2 Assay for p53 Activation (AID 2282923); conditions: high-content imaging, actives raise or lower the signal;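 also: average cellular p53 protein immunofluorescence intensity in HepG2 cells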
In short: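 After 72 h with compound (ten points, 0.39 to 200 uM, final DMSO 0.5% v/v), fixed HepG2 cells were labelled with sheep anti-p53 and Hoechst 33342 and imaged; gain or loss versus DMSO scored.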

[9] = APR_HepG2_MitoMass_72hr: Apredica 72-hour HepG2 Assay for Mitochondrial Mass (AID 2282924); conditions: high-content imaging, actives raise or lower the signal;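 also: MitoTracker Red CMXRos stain intensity per cell imaged as mitochondrial mass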
In short: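 Readout is imaged MitoTracker Red (250 nM, 30 min, pre-fixation) signal, fitted bidirectionally against DMSO baseline. Human HepG2 liver cells received compound 0.39–200 uM in duplicate for 72 hr, final DMSO 0.5%.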

[10] = APR_HepG2_NuclearSize_72hr: Apredica 72-hour HepG2 Assay for Nuclear Size (AID 2282925); conditions: high-content imaging, actives raise or lower the signal
In short: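 Nuclear size was read by high-content imaging of Hoechst 33342 stain after formaldehyde fixation. Compounds ran 72 h on HepG2 at 0.39 to 200 uM, with final DMSO 0.5% v/v. Curves fitted both directions relative to DMSO control.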

[11] = ATG_CRE_CIS: Attagene CIS-FACTORIAL HepG2 Assay for human cAMP Responsive Element (CRE) binding protein 3 (AID 2282926); conditions: HepG2 CRE cis-reporter, Attagene multiplexed mRNA; actives raise or lower the signal
In short: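 Assay format: transient reporter transfection of HepG2, 24 h treatment, total RNA isolation with DNase I step. Reporter abundance read by fluorescence after PCR and capillary separation; DMSO-normalised gain or loss fitting.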

[12] = biological target: CCAAT/enhancer-binding protein beta (Homo sapiens) (UniProt P17676); experiment: ATG_C_EBP_CIS: Attagene CIS-FACTORIAL HepG2 Assay for human CCAAT/Enhancer Binding Protein (C/EBP) beta (AID 2282927); conditions: HepG2 Attagene cis-factorial transcription factor reporter; actives raise or lower the signal
Chain of CCAAT/enhancer-binding protein beta (Homo sapiens) (P17676 whole entry, looked up): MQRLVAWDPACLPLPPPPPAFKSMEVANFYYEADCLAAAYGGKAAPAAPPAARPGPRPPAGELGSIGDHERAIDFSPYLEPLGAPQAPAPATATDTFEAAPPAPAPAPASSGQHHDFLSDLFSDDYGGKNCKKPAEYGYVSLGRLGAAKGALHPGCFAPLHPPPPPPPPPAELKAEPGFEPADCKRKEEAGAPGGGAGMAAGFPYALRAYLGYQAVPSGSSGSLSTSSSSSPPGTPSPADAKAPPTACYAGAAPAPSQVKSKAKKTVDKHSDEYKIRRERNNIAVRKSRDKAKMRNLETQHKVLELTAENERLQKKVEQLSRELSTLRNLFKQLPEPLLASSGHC
In short: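 Changes in reporter mRNA, rather than exogenous chimeric receptor activity, reflect native C/EBP signalling in transfected HepG2 cells dosed for 24 h; transcripts are detected by RT-PCR and capillary electrophoresis.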

[13] = ATG_CMV_CIS: Attagene CIS-FACTORIAL HepG2 Assay for human CMV (Internal Marker) (AID 2282928); conditions: HepG2 CMV promoter reporter, transcription factor profiling; actives raise or lower the signal;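 also: endpoint acts as a background internal control marker rather than a target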
In short: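 Readout: fluorescent reporter cDNA fragments separated by capillary electrophoresis after RT-PCR and HpaI cut. Cells: HepG2 carrying transfected cis-promoter reporter constructs, dosed 24 h. Endpoint serves as background internal-marker control, fit bidirectionally versus DMSO.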

[14] = ATG_DR4_LXR_CIS: Attagene CIS-FACTORIAL HepG2 Assay for human Liver X Receptor (LXR), DR4 submotif (AID 2282929); conditions: HepG2 Attagene DR4 cis-reporter, mRNA transcription; actives raise or lower the signal
In short: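 The endpoint is DR4-element-driven reporter transcripts after 24 h chemical exposure of transfected HepG2 cells. These were measured via RT-PCR and capillary electrophoresis, and gain or loss of signal was fitted relative to DMSO controls.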

[15] = biological target: Aryl hydrocarbon receptor (Homo sapiens) (UniProt P35869); experiment: ATG_Ahr_CIS: Attagene CIS-FACTORIAL HepG2 Assay for human Aryl Hydrocarbon Receptor (Ahr) (AID 2282930); conditions: HepG2 AhR cis-factorial reporter transcription; actives raise or lower the signal
Chain of Aryl hydrocarbon receptor (Homo sapiens) (P35869 whole entry, looked up): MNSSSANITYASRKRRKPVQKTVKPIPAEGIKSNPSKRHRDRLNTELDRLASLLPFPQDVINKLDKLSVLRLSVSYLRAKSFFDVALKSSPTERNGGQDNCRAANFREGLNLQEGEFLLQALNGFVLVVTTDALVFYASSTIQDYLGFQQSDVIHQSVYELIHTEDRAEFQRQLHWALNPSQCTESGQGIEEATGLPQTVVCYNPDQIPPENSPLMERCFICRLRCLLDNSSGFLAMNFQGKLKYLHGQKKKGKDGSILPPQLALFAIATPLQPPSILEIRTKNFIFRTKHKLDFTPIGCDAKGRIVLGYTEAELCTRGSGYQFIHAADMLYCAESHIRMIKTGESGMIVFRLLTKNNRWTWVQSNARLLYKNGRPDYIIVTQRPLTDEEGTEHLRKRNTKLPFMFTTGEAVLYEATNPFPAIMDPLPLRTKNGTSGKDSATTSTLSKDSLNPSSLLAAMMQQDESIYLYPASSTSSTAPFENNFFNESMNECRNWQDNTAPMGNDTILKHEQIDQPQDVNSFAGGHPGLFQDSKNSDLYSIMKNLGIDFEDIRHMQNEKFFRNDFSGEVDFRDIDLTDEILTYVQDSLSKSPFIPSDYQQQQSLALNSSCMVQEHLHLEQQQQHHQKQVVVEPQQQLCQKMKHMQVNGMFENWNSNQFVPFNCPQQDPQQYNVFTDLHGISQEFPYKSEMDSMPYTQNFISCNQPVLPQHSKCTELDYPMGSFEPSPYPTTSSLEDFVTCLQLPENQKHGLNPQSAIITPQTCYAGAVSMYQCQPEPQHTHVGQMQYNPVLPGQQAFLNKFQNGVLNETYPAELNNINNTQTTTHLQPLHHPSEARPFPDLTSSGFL
In short: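 HepG2, transient MRTU (cis) transfection, 24 h exposure. RNA → cDNA → PCR → 6-FAM primer extension → HpaI 2 h 37 C → CE. Fit: bidirectional, DMSO baseline.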

[16] = ATG_AP_1_CIS: Attagene CIS-FACTORIAL HepG2 Assay for human Activator Protein 1 (AP-1) (AID 2282931); conditions: HepG2 Attagene cis-factorial AP-1 reporter mRNA; actives raise or lower the signal
In short: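 Readout is reporter transcript level from endogenous transcription factor activity, quantified by RT-PCR with fluorescent primer extension and capillary electrophoresis. Transiently transfected HepG2 cells, 24 h exposure. Curves fitted both directions versus DMSO.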

[17] = ATG_BRE_CIS: Attagene CIS-FACTORIAL HepG2 Assay for human Bone Morphogenetic Protein (BMP) Response Element (BRE) (AID 2282933); conditions: HepG2 BMP response element reporter, Attagene transcription factor profiling; actives raise or lower the signal
In short: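 Read-out: reporter mRNA induction quantified by RT-PCR and capillary electrophoresis after 24 h chemical exposure of transfected HepG2 cells. Endogenous factor activity on the BMP response element; gain or loss fitted against DMSO baseline.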

[18] = biological target: Retinoic acid receptor alpha (Homo sapiens) (UniProt P10276); experiment: ATG_DR5_RAR_CIS: Attagene CIS-FACTORIAL HepG2 Assay for human Retinoic Acid Receptor Alpha (RARE), DR5 submotif (AID 2282934); conditions: HepG2 Attagene cis-factorial RARE DR5 reporter, mRNA; actives raise or lower the signal;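 as to AC50: reporter responds to endogenous RAR alpha beta and gamma in HepG2 not RARA alone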
Chain of Retinoic acid receptor alpha (Homo sapiens) (P10276 whole entry, looked up): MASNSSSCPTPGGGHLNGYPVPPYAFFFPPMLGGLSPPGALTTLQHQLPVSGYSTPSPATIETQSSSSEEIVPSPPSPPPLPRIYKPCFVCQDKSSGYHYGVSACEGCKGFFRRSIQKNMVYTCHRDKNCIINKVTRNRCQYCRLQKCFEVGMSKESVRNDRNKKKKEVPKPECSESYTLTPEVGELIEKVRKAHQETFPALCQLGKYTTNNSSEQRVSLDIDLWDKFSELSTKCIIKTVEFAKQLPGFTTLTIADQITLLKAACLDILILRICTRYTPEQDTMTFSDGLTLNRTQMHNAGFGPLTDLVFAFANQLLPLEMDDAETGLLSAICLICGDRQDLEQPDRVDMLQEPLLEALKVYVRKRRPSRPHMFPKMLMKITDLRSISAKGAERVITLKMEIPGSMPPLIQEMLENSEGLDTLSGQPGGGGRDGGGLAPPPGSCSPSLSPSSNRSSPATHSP
In short: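 HepG2, transient cis-reporter transfection, 24 h exposure. mRNA readout: RT-PCR, FAM label, HpaI cut, capillary electrophoresis. DMSO baseline, gain/loss fitting.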

[19] = ATG_AP_2_CIS: Attagene CIS-FACTORIAL HepG2 Assay for human Activator Protein 2 (AP-2) (AID 2282932); conditions: HepG2 AP-2 cis-reporter, Attagene transcription factor profiling; actives raise or lower the signal
In short: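 Endogenous transcription factor activity is reported through transfected multiplex reporter constructs in HepG2, after 24 h of compound exposure. Transcripts were quantified by RT-PCR and capillary electrophoresis of fluorescent fragments. Bidirectional fit against DMSO.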

## COCC(C)OCC(C)O (stereo not given)
[1]
  outcome: inactive
[2]
  outcome: inactive
[3]
  outcome: inactive
[4]
  outcome: inactive
[5]
  outcome: inactive
[6]
  outcome: inactive
[7]
  outcome: inactive
[8]
  outcome: inactive
[9]
  outcome: inactive
[10]
  outcome: inactive
[11]
  outcome: inactive
[12]
  outcome: inactive
[13]
  outcome: inactive
[14]
  outcome: inactive
[15]
  outcome: inactive
[16]
  outcome: inactive
[17]
  outcome: inactive
[18]
  outcome: inactive

## O=c1c(-c2ccc(O)cc2)coc2cc(O)ccc12
[1]
  outcome: inactive
[2]
  outcome: inactive
[3]
  outcome: inactive
[4]
  outcome: inactive
[5]
  outcome: inactive
[6]
  outcome: inactive
[7]
  outcome: inactive
[8]
  outcome: inactive
[9]
  outcome: inactive
[10]
  outcome: inactive
[12]
  AC50: 100 µM (active) and 75.6 µM (active)
  outcome: inactive
[14]
  outcome: inactive
[15]
  AC50: 69.7 µM (active)
  outcome: inactive
[16]
  outcome: inactive
[17]
  outcome: inactive
[18]
  outcome: inactive

## FC(F)(I)C(F)(F)C(F)(F)C(F)(F)C(F)(F)C(F)(F)I
[12]
  outcome: inactive
[13]
  AC50: 9.48 µM (active)
[14]
  outcome: inactive
[15]
  outcome: inactive
[16]
  outcome: inactive
[19]
  outcome: inactive
[17]
  outcome: inactive
[18]
  outcome: inactive

## CCCOc1sc(C(=O)N2CCC(c3cc(CN)ccc3F)CC2)c(C)c1Br
[1]
  AC50: 7.86 µM (active)
[2]
  AC50: 22.7 µM (active)
[3]
  outcome: inactive
[4]
  AC50: 5.79 µM (active)
[5]
  AC50: 6.58 µM (active)
[6]
  AC50: 4.23 µM (active)
[7]
  AC50: 32.1 µM (active)
[8]
  AC50: 47.1 µM (active)
[9]
  AC50: 44.5 µM (active)
[10]
  AC50: 97.5 µM (active)
[11]
  outcome: inactive
[12]
  outcome: inactive
[13]
  outcome: inactive
[14]
  outcome: inactive
[15]
  outcome: inactive
[16]
  AC50: 3.7 µM (active)
[19]
  outcome: inactive
[17]
  outcome: inactive
[18]
  outcome: inactive

## OCCC(F)(F)C(F)(F)C(F)(F)C(F)(F)C(F)(F)C(F)(F)F
[1]
  outcome: inactive
[2]
  outcome: inactive
[3]
  outcome: inactive
[4]
  outcome: inactive
[5]
  outcome: inactive
[6]
  outcome: inactive
[7]
  outcome: inactive
[8]
  outcome: inactive
[9]
  outcome: inactive
[10]
  outcome: inactive
[12]
  AC50: 146 µM (active)
  outcome: inactive
[13]
  AC50: 145 µM (active)
  outcome: inactive
[14]
  AC50: 182 µM (active)
  outcome: inactive
[15]
  outcome: inactive
[16]
  AC50: 77.3 µM (active)
  outcome: inactive
[19]
  outcome: inactive
[17]
  outcome: inactive
[18]
  outcome: inactive

## CCCCC(CC)COC(=O)CCCCC(=O)OCC(CC)CCCC (stereo not given)
[1]
  outcome: inactive
[2]
  outcome: inactive
[3]
  outcome: inactive
[4]
  outcome: inactive
[5]
  outcome: inactive
[6]
  outcome: inactive
[7]
  outcome: inactive
[8]
  outcome: inactive
[9]
  outcome: inactive
[10]
  outcome: inactive
[12]
  outcome: inactive
[13]
  outcome: inactive
[14]
  outcome: inactive
[15]
  AC50: 87.3 µM (active)
[16]
  outcome: inactive
[17]
  outcome: inactive
[18]
  outcome: inactive

## C=C(C)C(=O)OCCC(F)(F)C(F)(F)C(F)(F)C(F)(F)C(F)(F)C(F)(F)F
[1]
  outcome: inactive
[2]
  outcome: inactive
[3]
  outcome: inactive
[4]
  outcome: inactive
[5]
  outcome: inactive
[6]
  outcome: inactive
[7]
  outcome: inactive
[8]
  outcome: inactive
[9]
  outcome: inactive
[10]
  outcome: inactive
[12]
  outcome: inactive
[13]
  outcome: inactive
[14]
  outcome: inactive
[15]
  AC50: 54.4 µM (active)
  outcome: inactive
[16]
  outcome: inactive
[17]
  outcome: inactive

## C#C[C@]1(O)CC[C@H]2[C@@H]3CCC4=CC(=O)CC[C@@H]4[C@H]3CC[C@@]21C
[1]
  outcome: inactive
[2]
  outcome: inactive
[3]
  outcome: inactive
[4]
  outcome: inactive
[5]
  outcome: inactive
[6]
  outcome: inactive
[7]
  outcome: inactive
[8]
  outcome: inactive
[9]
  outcome: inactive
[10]
  outcome: inactive
[11]
  outcome: inactive
[12]
  outcome: inactive
[13]
  outcome: inactive
[15]
  AC50: 71.5 µM (active) and 50 µM (active)
  outcome: inactive
[16]
  outcome: inactive
[19]
  outcome: inactive
[17]
  outcome: inactive
[18]
  outcome: inactive

## CC(C)(C)c1cccc(C(C)(C)C)c1O
[1]
  AC50: 113 µM (active)
[2]
  outcome: inactive
[3]
  AC50: 100 µM (active)
[4]
  outcome: inactive
[5]
  outcome: inactive
[6]
  AC50: 57.3 µM (active)
[7]
  outcome: inactive
[8]
  outcome: inactive
[9]
  outcome: inactive
[10]
  outcome: inactive
[12]
  outcome: inactive
[13]
  AC50: 100 µM (active)
[14]
  outcome: inactive
[15]
  outcome: inactive
[16]
  AC50: 128 µM (active)
[17]
  outcome: inactive
[18]
  AC50: 100 µM (active)
